Experimental data taken from PubChem BioAssay (NCATS).
Several values for one entry are separate records, joined by “and”; a condition that tells them apart may be missing. Identical values can stand only once. Results filed as inconclusive are left out. A call without a number means that no potency is given here. Some compounds were tested as several samples or in several runs, with calls that do not always agree. Activity calls are given as the source filed them. The call rests on the fitted dose curve; in most records, active means well fitted curve in the direction sought with a large enough effect; inconclusive means small, poorly fitted or top-dose-only effect, or another doubt; inactive means no such curve, though single readings can be large; an effect the other way counts as inactive or inconclusive.

Legend:
[1] = molecular target: Glutathione peroxidase 1 (Homo sapiens) (UniProt P07203); test: Primary qHTS Assay for Inhibitors of Recombinant Selenoprotein Glutathione Peroxidase 1 (GPX1) (AID 1845191); details: recombinant GPX1, GR-coupled NADPH fluorescence, 15 min; series mostly up to 48.8 µM; further: nearly all actives have a fitted effect of over 65% in size; further: potency means the concentration at half of the fitted maximal effect
How it was run: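 GR-coupled assay: compounds preincubated 30 min at room temperature with GPX1, then reaction started with CHP; final 10 nM GPX1, 1 mM GSH, 0.5 mM CHP, 0.5 mM NADPH, 100 nM GR, 0.01% BSA, pH 7.5 Tris buffer. NADPH fluorescence (340/450 nm) read at 0 and 15 min.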

[2] = molecular target: Phospholipid hydroperoxide glutathione peroxidase GPX4 (Homo sapiens) (UniProt P36969); test: Primary qHTS Assay for Inhibitors of Recombinant Selenoprotein Glutathione Peroxidase 4 (GPX4) (AID 1845192); details: recombinant GPX4, GR-coupled NADPH fluorescence, 15 min; series mostly up to 50 µM; further: nearly all actives have a fitted effect of over 65% in size; further: potency means the concentration at half of the fitted maximal effect
How it was run: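 GR-coupled assay: recombinant GPX4 preincubated 30 min with compound at room temperature; final 200 nM GPX4, 1 mM GSH, 0.5 mM cumene hydroperoxide, 0.5 mM NADPH, 100 nM GR, 0.01% BSA, pH 7.5 Tris. NADPH fluorescence (340/450 nm) read at 0 and 15 min.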

[3] = molecular target: Luciferin 4-monooxygenase (Photinus pyralis) (UniProt P08659); test: Primary firefly luciferase (FLuc) qHTS assay for identification of artifact compounds. (AID 1845220); details: purified firefly luciferase, luminescence, 5 min; series mostly up to 54.1 µM; further: nearly all actives have a fitted effect of over 60% in size
How it was run: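 Enzymatic FLuc inhibition assay: compounds pre-exposed to luciferin/ATP (10 uM each) for 15 min, then purified P. pyralis enzyme at 10 nM added. Read-out: luminescence at 5 min.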

[4] = system: Nanoluciferase (engineered Oplophorus gracilirostris luciferase); test: Primary Nanoluciferase (NLuc) qHTS assay for identification of artifact compounds. (AID 1845222); details: NLuc-conditioned medium, Nano-Glo luminescence, 5 min; series mostly up to 54.1 µM;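 further: NLuc secreted into diluted conditioned medium of S16 cells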
How it was run: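 S16 cell supernatant NLuc, 1:55; cpds qHTS; 15 min RT dark; Nano-Glo substrate 1:100, 5 min; luminescence; Hill fit of % inhibition.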

[5] = Primary redox qHTS assay for identification of artifact compounds. (AID 1845223); details: Amplex Red/HRP redox cycling with DTT, fluorescence; series mostly up to 53.8 µM
How it was run: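 Amplex Red (25 uM) and HRP (250 mU/mL) in HBSS, with compounds for 15 min, then 250 uM DTT for 30 min, room temperature, dark. Fluorescence 525/598 nm read; normalized to DMSO and 10 uM DA3003; Hill fit.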

[6] = Quantitative High-Throughput drug screen in 47 multiple myeloma cell lines against the NCATS MIPE library collection: Karpas620_DSMZ cell viability assay (AID 1918959); details: Karpas620 myeloma viability, CellTiter-Glo ATP luminescence, 48 h; series mostly up to 45.8 µM; further: nearly all actives have a fitted effect of over 30% in size; further: potency means the concentration at half of the fitted maximal effect
How it was run: (§1)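 Inhibition of cell viability is measured here. Each line was plated at 500 cells per well, treated with MIPE 4.0 drugs, kept 48 hours at 37C, then assayed for ATP content by CellTiter-Glo luminescence.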

[7] = Primary fluorescence-based thiol-reactive (MSTI) qHTS assay for identification of artifact compounds. (AID 1845221); details: MSTI thiol-reactivity probe, 1 h; series mostly up to 53.8 µM;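 further: thiol-reactive compounds lower the probe fluorescence signal; nearly all actives have a fitted effect of over 65% in size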
How it was run: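 Thiol-reactive compounds detected by quenching of 4 uM MSTI fluorescence (525/598 nm) after 1 h room-temperature dark incubation in PBS pH 7.4, 2% DMSO. qHTS titration; percent inhibition Hill-fitted against Acetyl-MSTI/MSTI controls.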

[8] = Quantitative High-Throughput drug screen in 47 multiple myeloma cell lines against the NCATS MIPE library collection: Delta47_JCRB cell viability assay (AID 1918925; further: nearly all actives have a fitted effect of over 45% in size; further: potency means the concentration at half of the fitted maximal effect); details: Delta47 myeloma viability, CellTiter-Glo ATP, 48 h; series mostly up to 45.8 µM
How it was run: (§2)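 CellTiter-Glo ATP luminescence gave viability after 48 h compound treatment at 37C of 500 multiple myeloma cells per well. Normalisation used DMSO-only wells as 100% and media-only wells as 0% viability; primary qHTS of approved and investigational drugs.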

[9] = Quantitative High-Throughput drug screen in 47 multiple myeloma cell lines against the NCATS MIPE library collection: EJM_DSMZ cell viability assay (AID 1918926; further: nearly all actives have a fitted effect of over 30% in size; further: potency means the concentration at half of the fitted maximal effect); details: EJM myeloma cell viability, CellTiter-Glo ATP, 48 h; series mostly up to 45.8 µM
How it was run: as §2

[10] = Quantitative High-Throughput drug screen in 47 multiple myeloma cell lines against the NCATS MIPE library collection: AMO1_DSMZ cell viability assay (AID 1918927; further: nearly all actives have a fitted effect of over 30% in size; further: potency means the concentration at half of the fitted maximal effect); details: AMO1 myeloma cells viability, CellTiter-Glo ATP luminescence, 48 h; series mostly up to 45.8 µM
How it was run: as §2

[11] = Quantitative High-Throughput drug screen in 47 multiple myeloma cell lines against the NCATS MIPE library collection: ARD_JJKsccE7 cell viability assay (AID 1918929; further: potency means the concentration at half of the fitted maximal effect); details: ARD myeloma cell line viability, CellTiter-Glo, 48 h; series mostly up to 45.8 µM
How it was run: as §2

[12] = Quantitative High-Throughput drug screen in 47 multiple myeloma cell lines against the NCATS MIPE library collection: FR4_PLB cell viability assay (AID 1918924; further: nearly all actives have a fitted effect of over 35% in size; further: potency means the concentration at half of the fitted maximal effect); details: FR4_PLB myeloma cells viability, CellTiter-Glo ATP, 48 h; series mostly up to 45.8 µM
How it was run: as §1

[13] = Quantitative High-Throughput drug screen in 47 multiple myeloma cell lines against the NCATS MIPE library collection: ARP1_JJKsccF8 cell viability assay (AID 1918928; further: nearly all actives have a fitted effect of over 40% in size; further: potency means the concentration at half of the fitted maximal effect); details: ARP1 myeloma cells viability, CellTiter-Glo ATP, 48 h; series mostly up to 45.8 µM
How it was run: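 ATP readout (CellTiter-Glo), 48 h drug incubation, 37 °C/5% CO2, 500 cells per well; normalisation to DMSO (100%) and media-only (0%) controls.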

Chain of Phospholipid hydroperoxide glutathione peroxidase GPX4 (Homo sapiens) (P36969 whole entry, looked up): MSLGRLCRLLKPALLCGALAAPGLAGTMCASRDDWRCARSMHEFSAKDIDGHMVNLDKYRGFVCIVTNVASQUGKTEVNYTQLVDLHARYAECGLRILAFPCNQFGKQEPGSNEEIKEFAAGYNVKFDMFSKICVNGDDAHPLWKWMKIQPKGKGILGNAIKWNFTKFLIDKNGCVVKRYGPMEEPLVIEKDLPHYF
Chain of Glutathione peroxidase 1 (Homo sapiens) (P07203 whole entry, looked up): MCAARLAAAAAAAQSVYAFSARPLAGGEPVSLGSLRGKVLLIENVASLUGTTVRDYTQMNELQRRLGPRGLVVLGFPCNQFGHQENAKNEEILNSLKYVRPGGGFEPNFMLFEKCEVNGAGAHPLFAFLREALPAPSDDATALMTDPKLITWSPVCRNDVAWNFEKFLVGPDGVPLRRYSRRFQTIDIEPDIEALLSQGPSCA

| Structure (SMILES) | Potency [1] | Potency [2] | Potency [3] | Potency [4] | outcome [5] | Potency [6] | Potency [7] | Potency [8] | Potency [9] | Potency [10] | Potency [11] | Potency [12] | Potency [13] |
| --- | --- | --- | --- | --- | --- | --- | --- | --- | --- | --- | --- | --- | --- |
| CC1CCN(c2cc(N3CCN(C)CC3)ccc2NC(=O)c2cc(C#N)c[nH]2)CC1 | inactive | inactive | inactive | inactive | inactive | inactive | – | – | – | – | – | – | – |
| Fc1ccc(CNc2ncnc3ccc(F)cc23)cc1 | inactive | inactive | – | inactive | inactive | 5.9 µM (active) | inactive | 7.43 µM (active) | 6.62 µM (active) | 7.43 µM (active) | 4.69 µM (active) | – | – |
| Cn1cnc(-c2cc3nccc(Oc4ccc(NC(=S)NC(=O)Cc5ccccc5)cc4F)c3s2)c1 | inactive | inactive and 7.18 µM (active) | inactive | inactive | inactive | – | inactive | – | – | – | 18.7 µM (active) | – | – |
| C[C@@H]1CCO[C@H]2Cn3cc(C(=O)NCc4ccc(F)cc4F)c(=O)c(O)c3C(=O)N12 | inactive | inactive | inactive | inactive | inactive | – | – | – | – | – | – | – | – |
| NC(=O)c1noc([C@H](CCCC2CCCCC2)CC(=O)NO)n1 | inactive | inactive | – | inactive | inactive | 7.43 µM (active) | inactive | 9.35 µM (active) | 14.8 µM (active) | 4.18 µM (active) | – | 6.62 µM (active) | 14.8 µM (active) |
| Cc1cnc(-c2cc(N3CCN(C(=O)CCS(C)(=O)=O)CC3)ncc2Cl)c(C)c1 | inactive | inactive | inactive | inactive | – | inactive | inactive | inactive | 0.0132 µM (active) | – | inactive | – | inactive |
| Clc1ccc(C2(c3ccc(-c4cn[nH]c4)cc3)CCNCC2)cc1 | inactive | inactive | – | inactive | inactive | – | inactive | 1.32 µM (active) | 20.9 µM (active) | – | – | 20.9 µM (active) | 23.5 µM (active) |
| CNC(=O)c1cc(Oc2ccc(NC(=O)Nc3ccc(Cl)c(C(F)(F)F)c3)c(F)c2)ccn1 | inactive | inactive | – | inactive | inactive | 10.5 µM (active) | inactive | – | – | 5.9 µM (active) | 5.26 µM (active) | 23.5 µM (active) | 23.5 µM (active) |
| c1ccc(CNc2nc(N3CCOc4ccccc43)nc3c2CCCC3)cc1 | inactive | inactive | inactive | inactive | inactive | inactive | – | – | inactive | 16.6 µM (active) | 20.9 µM (active) | inactive | – |
| Cc1ccccc1C(=O)c1ccc(Nc2ccc(Br)cc2N)cc1Cl | inactive | inactive | – | inactive | inactive | 4.69 µM (active) | inactive | – | 14.8 µM (active) | 0.833 µM (active) | – | – | – |
| Cc1ccccc1-n1c(Cn2nc(-c3cccc(O)c3)c3c(N)ncnc32)nc2cccc(C)c2c1=O | inactive | inactive | – | inactive | inactive | 0.833 µM (active) | inactive | 2.96 µM (active) | – | 0.372 µM (active) | 1.05 µM (active) | 8.33 µM (active) | 3.32 µM (active) |
| c1ccc(-c2oc3ncnc(NC[C@@H]4CCCO4)c3c2-c2ccccc2)cc1 | inactive | inactive | – | inactive | inactive | 6.62 µM (active) | inactive | – | – | inactive | – | – | – |
| O=C1NC(=O)C(c2cnc3ccccn23)=C1c1cn2c3c(cccc13)CN(C(=O)N1CCOCC1)CC2 | inactive | inactive | inactive | – | – | – | – | – | 0.187 µM (active) | – | 0.0042 µM (active) | – | – |
| O=C(CC12CC3CC(CC(C3)C1)C2)Nc1cccc2nc(NCCNCCO)ccc12 | inactive | inactive | – | inactive | – | – | inactive | 2.64 µM (active) | 11.8 µM (active) | 20.9 µM (active) | 18.7 µM (active) | – | – |
| CCN1CCC(n2cc(CNc3cc(Cl)c4ncc(C#N)c(Nc5ccc(F)c(Cl)c5)c4c3)nn2)CC1 | 1.15 µM (active) | inactive | – | inactive | – | 5.9 µM (active) | inactive | 14.8 µM (active) | 10.5 µM (active) | 6.62 µM (active) | 5.9 µM (active) | – | – |
| C[C@H](c1ccc(F)cc1CCCC(=O)O)N(c1cc(F)ccc1F)S(=O)(=O)c1ccc(Cl)cc1 | inactive | inactive | – | inactive | inactive | inactive | inactive | 20.9 µM (active) | – | inactive | inactive | – | 0.935 µM (active) |
| O=C(Nc1cccc(C(F)(F)F)c1)Nc1cc(S(=O)(=O)NC2CC2)ccc1-c1ccsc1 | inactive | inactive | – | inactive | inactive | inactive | inactive | – | inactive | – | inactive | – | – |
| N#Cc1ccc(Oc2ccc3c(c2)COB3O)cc1 | inactive | inactive | inactive | – | inactive | – | inactive | – | inactive | 20.9 µM (active) | – | – | – |
